In all, about 11,000 compounds went through this assay and about 310 (2.8%) were called active. Rule as the data show it: active = activity change below about -85%; inactive = the rest. Many of the other results were omitted from the sample, so actives are more common in it than they were.

We go through 41 compounds from PubChem BioAssay AID434970 (Sanford-Burnham Center for Chemical Genomics, 2010).

This assay concerns intestinal alkaline phosphatase [Mus musculus]. The experiment in a line: activators of mouse IAP, confirmation, biochemical, luminescence, single concentration (AID 434970). Particulars: purified mouse IAP, CDP-Star luminescence, 30 min, at 10 µM; activation factor: measured here: IAP activation factor, stronger effect = higher value; activity change, negative = activation: stronger effect = lower value.
As to `COc1ccc(NC(=O)C2CCN(c3nnnn3-c3ccccc3)CC2)cc1`, the activation factor was found to be 0.976 and the activity change, negative = activation was 2.45% (inactive).

For the compound `Cc1ccc(NC(=O)Nc2ccc(F)cc2)cc1Cl`, the activation factor turned out to be 1.51 and the activity change, negative = activation was -50.8% (inactive).

As for `O=C(NCCc1ccccc1)c1cc(-c2ccccc2)c(N2CCOCC2)s1`, the activation factor came out at 1.46 and the activity change, negative = activation was -45.9% (inactive).

Consider `COc1cccc(C(=O)NC2CC3CCCC(C2)N3CC(=O)Nc2ccc(N(C)C)cc2)c1` (configuration not stated), for which the activation factor was 0.99 and the activity change, negative = activation was 1% (inactive).

Take `CC(C)OC(=O)c1cccc(NC(=O)c2ccccc2)c1`: the activation factor was found to be 0.988 and the activity change, negative = activation was 1.25% (inactive).

As to `C#CCOCCOCCOCCNc1nc(N2CCN(C(=O)CCCCCCCCCCNC(=O)[C@H]([C@@H](C)CC)n3cc(CCCCN=C(N)N)nn3)CC2)nc(N2CCN(C(=O)CCCCCCCCCCNC(=O)[C@H](CCCCN)n3cc(C[C@@H](C)CC)nn3)CC2)n1`, the activation factor turned out to be 8.58 and the activity change, negative = activation is -758% (active).

On to `O=C(c1cccs1)[C@@H]1[C@@H]2C(=O)N(Cc3ccc4c(c3)OCO4)C(=O)[C@@H]2C2c3ccccc3C=CN21` (some centres not stated), for which the activation factor was 0.569 and the activity change, negative = activation was 43.1% (inactive).

In the case of `COc1ccc(Cc2nn[nH]n2)cc1`, the activation factor worked out at 1.18 and the activity change, negative = activation is -17.9% (inactive).

Regarding `Cc1cccc(NC(=O)C2CC(=O)n3cnnc3S2)c1` (configuration not stated), the activation factor was determined as 0.843 and the activity change, negative = activation was 15.8% (inactive).

As for `CC(=O)c1ccc(NC(=O)Cn2nc(C)cc2C)cc1`, the activation factor was found to be 0.948 and the activity change, negative = activation is 5.2% (inactive).

As to `O=C(c1ccc(C(=O)N2CCOCC2)nc1)N1CCOCC1`, the activation factor was determined as 1.09 and the activity change, negative = activation was -8.9% (inactive).

In the case of `Cc1nn(Cc2c(Cl)cccc2Cl)c(C)c1NC(=O)c1cn(-c2ccccc2)nc1-c1ccccc1`, the activation factor was 1.74 and the activity change, negative = activation was -73.8% (active).

Consider `OC[C@@H]1[C@@H](c2ccc(Cl)cc2)C(c2ccccc2)=NN1c1ccccc1`, for which the activation factor was 1.77 and the activity change, negative = activation is -76.8% (inactive).

In the case of `CSc1cccc(NC(=O)Nc2ccccc2)c1`, the activation factor stood at 2.1 and the activity change, negative = activation was -110% (active).

For `CCn1c(CSc2nc3ccccc3[nH]2)nc2cc(C(=O)O)ccc21`, the activation factor came out at 0.865 and the activity change, negative = activation is 13.6% (inactive).

With `O=C(Nc1cccc(Cl)c1)Nc1cccc(Cl)c1`, the activation factor came to 3.21 and the activity change, negative = activation is -221% (active).

Turning to `O=C1CC(c2ccco2)Sc2nc3ccccc3n21` (configuration not stated), the activation factor was determined as 0.801 and the activity change, negative = activation was 19.9% (inactive).

Turning to `CCOC(=O)c1ccc(NC(=O)NCc2ccccc2OC)cc1`, the activation factor turned out to be 1.8 and the activity change, negative = activation is -79.8% (inactive).

For the compound `COc1ccc(N2CCN(S(=O)(=O)/C=C/c3ccccc3)CC2)cc1`, the activation factor is 1.07 and the activity change, negative = activation was -7.05% (inactive).

Consider `Cc1nc(SCN2C(=O)c3ccccc3C2=O)n[nH]1`, for which the activation factor stood at 0.945 and the activity change, negative = activation was 5.55% (inactive).

In the case of `C#CCOCCOCCOCCNc1nc(N2CCN(C(=O)CCCCCCCCCCNC(=O)Cn3cc(CCCCCN)nn3)CC2)nc(N2CCN(C(=O)CCCCCCCCCCNC(=O)[C@H](CO)n3cc(CCCSC)nn3)CC2)n1`, the activation factor was 2.53 and the activity change, negative = activation was -153% (active).

For `CC1(C)Cc2noc(N)c2C(C)(C)N1OC(=O)c1cccs1`, the activation factor stood at 1.04 and the activity change, negative = activation was -3.75% (inactive).

As to `Cc1ccc(S(=O)(=O)N2CCC(C(=O)N[C@@H](C)C(=O)NC3CCCCC3)CC2)cc1`, the activation factor was determined as 1.09 and the activity change, negative = activation was -8.65% (inactive).

For the compound `CCOc1ccc(NC(=O)Nc2ccc3c(c2)N(C)C(=O)CS3)cc1`, the activation factor came to 1.29 and the activity change, negative = activation was -29.2% (inactive).

Consider `CCS(=O)(=O)Nc1ccc(C(=O)OC)cc1`, for which the activation factor was determined as 0.912 and the activity change, negative = activation is 8.8% (inactive).

For the compound `S=C(Nc1ccc(Cl)c(Cl)c1)NC1CCCCC1`, the activation factor was 1.9 and the activity change, negative = activation was -90.1% (inactive).

In the case of `CC(NC(=O)Nc1ccc(Cl)cc1)c1ccc2c(c1)OCO2` (configuration not stated), the activation factor is 2.53 and the activity change, negative = activation is -153% (active).

With `Cc1cc(C)nc(-n2nc(C)c3c(C(F)(F)F)cc(=O)[nH]c32)n1`, the activation factor came to 1.03 and the activity change, negative = activation is -2.7% (inactive).

With `CSCCC(NC(=O)c1ccc(=O)n(C)n1)c1nc2ccccc2[nH]1` (configuration not stated), the activation factor worked out at 0.931 and the activity change, negative = activation is 6.9% (inactive).

As to `O=C(Nc1ccc(Cl)c(Cl)c1)Nc1ccc(Br)cc1F`, the activation factor amounted to 2.24 and the activity change, negative = activation is -124% (active).

With `C[C@H](CO)N1C[C@H](C)[C@@H](CN(C)S(=O)(=O)c2cccs2)Oc2ccc(NC(=O)Nc3ccccc3)cc2C1=O`, the activation factor came to 2.52 and the activity change, negative = activation is -152% (active).

Consider `COc1ccc(Cc2nnc(NC(=O)C3CCCO3)s2)cc1OC` (configuration not stated), for which the activation factor was found to be 1.01 and the activity change, negative = activation is -1.15% (inactive).

`O=C1c2ccccc2[C@@H]2C[C@@H](O)[C@H](Nc3ccccc3Cl)CCN12`: the activation factor was determined as 0.989 and the activity change, negative = activation was 1.1% (inactive).

Consider `COc1ccc(C(=O)OC(C(=O)c2ccccc2)c2ccccc2)cc1` (configuration not stated), for which the activation factor is 0.982 and the activity change, negative = activation was 1.8% (inactive).

With `NC(=O)CSc1nnc(-c2cccnc2)n1CCc1ccccc1`, the activation factor stood at 0.957 and the activity change, negative = activation is 4.35% (inactive).

As for `CCCN(CCC)C(=O)c1ccc2c(c1)OCO2`, the activation factor was 1.05 and the activity change, negative = activation is -5.1% (inactive).

Regarding `CCOC(=O)c1sc(NC(=O)Nc2cccc(Cl)c2)cc1C`, the activation factor stood at 1.83 and the activity change, negative = activation is -82.6% (inactive).

Regarding `COC(=O)c1cccc(NC(=O)Nc2ccc(Cl)cc2)c1`, the activation factor was determined as 1.48 and the activity change, negative = activation was -47.6% (inactive).

On to `c1ccc(-n2nnnc2SCc2cccc3nsnc23)cc1`, for which the activation factor worked out at 0.908 and the activity change, negative = activation is 9.2% (inactive).

On to `O=S(=O)(Nc1ccc(Cl)c(C(F)(F)F)c1)c1cnc[nH]1`, for which the activation factor is 0.887 and the activity change, negative = activation was 11.3% (inactive).

As to `CCOC(=O)c1ccc(N2CCN(c3ccccc3F)CC2)c(NC(=O)Nc2cccc(OC)c2)c1`, the activation factor was 4.62 and the activity change, negative = activation is -362% (active).
